From the supplement of paper PMC6555819

How the values were obtained:
Experiment in all cases: PBM binding z-score (relative to random genomic background probes); higher = stronger binding; sequences stand for … in GC…GCGATTGACAGCGTAGAATGAAGG
[1] = tested on: FXR:RXRa (NR concentration 270 nM, RXRa partner concentration 90 nM)
Outline: (§1)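 The probes on custom Agilent 4×180K protein-binding microarrays were double-stranded, with 34-nt variable regions bearing direct-repeat seeds, single-nucleotide variants, half-site ablations and random human genomic background sequences. Incubation lasted 1 h with ligand-free nuclear receptor dimers in PBS pH 7.4, 2% milk, 0.02% Triton X-100, 1 mM DTT, 0.2 mg/mL BSA and 0.4 mg/ml salmon testes DNA. Antibodies against each partner (one per run) detected bound dimers, and fluorescence scans were regression-normalized. Binding z-scores take the random background probes as reference.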

[2] = tested on: LXRa:RXRa (NR concentration 270 nM, RXRa partner concentration 90 nM)
Outline: as §1

[3] = tested on: LXRa homodimer (NR concentration 270 nM)
Outline: as §1

[4] = tested on: LXRb:RXRa (NR concentration 270 nM, RXRa partner concentration 90 nM)
Outline: as §1

[5] = tested on: LXRb homodimer (NR concentration 270 nM)
Outline: as §1

[6] = tested on: PPARa:RXRa (NR concentration 270 nM, RXRa partner concentration 90 nM)
Outline: as §1

[7] = tested on: PPARg:RXRa (NR concentration 180 nM, RXRa partner concentration 90 nM)
Outline: as §1

[8] = tested on: PPARg:RXRa 270nM:90nM, anti-RXR (NR concentration 270 nM, RXRa partner concentration 90 nM)
Outline: as §1

[9] = tested on: PPARg:RXRa 30nM:10nM, anti-RXR (NR concentration 30 nM, RXRa partner concentration 10 nM)
Outline: as §1

[10] = tested on: PPARg:RXRa 90nM:30nM, anti-RXR (NR concentration 90 nM, RXRa partner concentration 30 nM)
Outline: as §1

| Sequence | PBM binding z-score [1] | PBM binding z-score [2] | PBM binding z-score [3] | PBM binding z-score [4] | PBM binding z-score [5] | PBM binding z-score [6] | PBM binding z-score [7] | PBM binding z-score [8] | PBM binding z-score [9] | PBM binding z-score [10] |
| --- | --- | --- | --- | --- | --- | --- | --- | --- | --- | --- |
| GGTTACGGGTCAAAGGTTATAGCATGAATAGAAT | 7.96 | 5.86 | 0.937 | 5.95 | 0.466 | 7.09 | 11.1 | 9.43 | 8.67 | 10.2 |
| AGAATGAGGTTAATAAGATCAGGGAATTGCGGTC | 1.38 | 1.15 | 0.213 | 1.24 | 0.00596 | 2.74 | 1.75 | 2.22 | 0.516 | 1.58 |
| GTCCCAAGGTGAATAGGTCGTTGATGAGTAGGCG | 0.85 | 0.873 | -0.08 | 0.623 | -0.403 | 2.26 | 1.19 | 1.4 | 0.109 | 0.815 |
| GCTTATGGGTCAAAGGTTATAGCATGAATAGAAT | 6.45 | 5.27 | 0.469 | 5.46 | 0.477 | 6.76 | 11.9 | 10.1 | 10.2 | 11 |
| GCTGCTAGGTCAACGGATGGTCAGCTAAAGCTCG | 3.29 | 2.35 | -0.22 | 1.34 | -0.253 | 3.2 | 2.58 | 2.83 | 0.601 | 2.06 |
| CGAACTAGGTCAGGGACAGTGAATCTCCGCACGC | 1.19 | 0.726 | -0.107 | 0.458 | -0.639 | 3.59 | 5.89 | 4.71 | 2.38 | 4.17 |
| CCGACTGGGGCATAAGCTTACCATAAGCCAGCCC | -0.673 | -0.689 | -0.589 | -0.747 | -1.15 | -0.16 | 0.765 | 1.04 | -0.348 | 0.228 |
| GGAACGAGGGCAAAGTTGTTAGCATCTGTCGACG | 0.763 | 0.635 | -0.337 | 0.517 | -0.419 | 2.61 | 3.61 | 4.82 | 2.96 | 4.84 |
| CCTGCTAGGTCATGGTGAGCTAATCTACAGTATG | 3.57 | 2.37 | -0.17 | 1.56 | -0.467 | 3.41 | 2.55 | 2.76 | 0.872 | 1.78 |
| TAATATAGGTAATACAGGTGAAAGTCGGCATCTA | 0.455 | 1.04 | 0.599 | 0.603 | 0.797 | 2.57 | 3.18 | 3 | 2 | 2.17 |
| CCAGACAGGTGCGAAGGTAACTCAGCCTCGATTA | -0.321 | -0.36 | -0.34 | -0.424 | -0.755 | -0.406 | 0.0695 | -0.0964 | -0.987 | -0.523 |
| CCTAGCAGGCCAATCTGGGTCACTCTAGGCTTGA | 0.0739 | 0.774 | -0.56 | 0.28 | -1.07 | 2.36 | 1.46 | 1.75 | -0.203 | 0.673 |
| CCTAGCAGGCCAGGGTCACTCTAGCATTTCGCTT | 1.58 | 1.43 | -0.629 | 1.71 | -0.953 | 2.59 | 0.377 | 1.19 | -0.703 | -0.00564 |
| GCAGACAGGTGAAACGCAGGTGACTCAGGGTGGC | 0.0191 | 0.00841 | -0.506 | -0.401 | -1.12 | 1.18 | 0.635 | 0.413 | -0.264 | -0.0702 |
| TCTTGCAGGCCAGAGGGTCACTCAAGAGGTACGG | 1.13 | 1.04 | -0.621 | 1.3 | -0.52 | 2.81 | 1.99 | 3.39 | 2.63 | 3.38 |
| AGTCAAAGTTCAGGACGAGGTAACCTAAAGCACG | 4.17 | 3.71 | 1.24 | 1.96 | 0.245 | 3.49 | 4.24 | 4.79 | 2.04 | 3.75 |
| GGAACGAGGGCAAGATGATAGCAGAGTTTGATGG | 0.506 | 0.313 | -0.287 | 0.0342 | -0.415 | 1.25 | 1.39 | 0.84 | 0.0817 | 0.398 |
| TAGCCTAGGTCATGCGGGCCACTATAGTGTCGGC | 4.19 | 3.36 | 0.309 | 1.86 | -0.164 | 3.55 | 2.41 | 2.65 | 0.295 | 1.5 |
| CCTAGTGGGCCAAAAAGGTCATTGATGCCGATAA | 3.3 | 4.12 | 3.05 | 3.87 | 0.134 | 4.56 | 3.16 | 3.97 | 1.73 | 3.24 |
| TCATACAGGTGAAGGTAACTCAGGTACGCAGTCG | 1.02 | 2.17 | 0.186 | 1.18 | 0.221 | 1.68 | 1.3 | 2.39 | 3.72 | 3.04 |
| AGTCAAAGTTCATCTAGTTAACGTAAGATATGCT | 6.78 | 6.1 | 5.42 | 3.68 | 2.06 | 4.77 | 6.49 | 5.96 | 3.55 | 5.46 |
| TCGAGTGGGTTACCAATGGGGCATTCAGCTTTCT | -1.28 | 0.53 | -0.905 | 0.75 | -0.956 | 0.859 | -0.273 | 0.677 | 0.872 | 0.607 |
| ATCTAAAGGTCGTGAGGTGAGTATACAGAAAGGC | 5.84 | 5.04 | 1.01 | 3.73 | 1.12 | 5.2 | 4.73 | 4.73 | 2.02 | 3.72 |
| GCAGACATGTGAAACGCAGGTAACTCAGGGTGGC | -0.536 | -0.654 | -0.866 | -0.864 | -1.11 | -0.505 | 0.622 | -0.625 | -0.725 | -0.59 |
